In PubChem BioAssay AID2796 (The Scripps Research Institute Molecular Screening Center, 2010):
Among all 320,000 compounds or so, about 8,000 (2.5%) were called active. The sample holds actives, similar compounds and a random draw of the others, so the mix is not that of the screen. Cut-off read from the data, not from the text of the source: active = activation above about 47%; inactive = the rest.

target: Aryl hydrocarbon receptor (Homo sapiens) (UniProt P35869); assay: AHR activators, primary screen, cell-based, luminescence, luciferase reporter, human (AID 2796); conditions: AHR-responsive luciferase reporter cells, at 5 µM, stronger effect = higher value;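 note: 0% = vehicle wells and 100% = reference agonist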
Sequence (P35869 whole entry, looked up): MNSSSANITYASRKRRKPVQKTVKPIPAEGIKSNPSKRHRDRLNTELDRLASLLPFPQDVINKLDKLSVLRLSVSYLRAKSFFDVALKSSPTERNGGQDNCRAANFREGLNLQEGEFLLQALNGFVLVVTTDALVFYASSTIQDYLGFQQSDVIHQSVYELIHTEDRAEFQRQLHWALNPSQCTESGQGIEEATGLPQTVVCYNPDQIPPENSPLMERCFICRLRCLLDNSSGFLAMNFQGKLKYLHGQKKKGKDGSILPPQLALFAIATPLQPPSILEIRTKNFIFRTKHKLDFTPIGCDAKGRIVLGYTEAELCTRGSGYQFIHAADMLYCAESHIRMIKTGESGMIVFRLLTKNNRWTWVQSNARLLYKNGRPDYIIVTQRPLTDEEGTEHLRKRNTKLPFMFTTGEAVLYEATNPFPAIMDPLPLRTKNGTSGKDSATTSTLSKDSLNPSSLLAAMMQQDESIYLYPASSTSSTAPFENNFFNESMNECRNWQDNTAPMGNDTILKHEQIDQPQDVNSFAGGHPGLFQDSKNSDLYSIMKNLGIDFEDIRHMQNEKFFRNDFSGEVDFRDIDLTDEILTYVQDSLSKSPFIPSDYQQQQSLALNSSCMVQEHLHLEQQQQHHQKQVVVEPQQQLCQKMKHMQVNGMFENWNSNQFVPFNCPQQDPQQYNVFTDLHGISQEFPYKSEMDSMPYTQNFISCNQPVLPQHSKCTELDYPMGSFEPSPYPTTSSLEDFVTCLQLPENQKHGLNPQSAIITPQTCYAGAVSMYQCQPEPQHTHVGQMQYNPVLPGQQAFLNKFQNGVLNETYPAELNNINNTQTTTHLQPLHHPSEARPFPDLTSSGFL

| Structure (SMILES) | activation |
| --- | --- |
| CC1CN/C(=C\C(=O)c2ccc(Br)cc2)C(=O)N1 (configuration not stated) | -14.4% (inactive) |
| Cc1ccc(F)cc1NC(=O)CSCc1c(C)noc1C | -0.17% (inactive) |
| COc1cccc(CNC(=O)CCN2C(=S)NC(C)(C)CC2C)c1 (configuration not stated) | 3.02% (inactive) |
| COc1ccc(Cl)cc1NC(=O)CN(C)C(=O)c1cc2ccccc2cc1OC | 19.4% (inactive) |
| COc1ccc2sc(-c3ccc(S(C)(=O)=O)cc3)c(-c3ccc(C(N)=O)cc3)c2c1 | 17.8% (inactive) |
| COc1ccccc1C(=O)N(Cc1ccc(C)o1)C1CCS(=O)(=O)C1 (configuration not stated) | -1.67% (inactive) |
| O=C(Nn1cnc2ccccc2c1=O)c1ccccc1 | 4.61% (inactive) |
| Cn1c(=NC(=O)C2CC2)sc2cc(F)cc(F)c21 | 69.9% (active) |
| COc1cccc(N(Cc2nnc3n2CCCCC3)C(=O)Nc2ccccc2F)c1 | 8.31% (inactive) |
| COc1cccc(-c2ccc3c(c2)S(=O)(=O)c2cccc(C(=O)O)c2C3=O)c1OC | -3.31% (inactive) |
| CCOc1ccc(N(CC)S(=O)(=O)c2cccc3nsnc23)cc1 | 5.33% (inactive) |
| CCC(C)NCC(=O)Nc1ccc([N+](=O)[O-])cc1C(=O)Nc1ccccc1F (configuration not stated) | 104% (active) |
| CCS(=O)(=O)N1Cc2ccccc2CC1C(=O)Nc1nc2ccc(F)cc2s1 (configuration not stated) | -3.42% (inactive) |
| CCCCCOc1ccc(CSC2=NCCN2)cc1[N+](=O)[O-] | 6.95% (inactive) |
| CCOc1ccccc1NC(=O)c1cccnc1 | 93.9% (active) |
| CC(=O)NCCc1nc2cc(NC(=O)c3ccccc3)ccc2n1C | 5.94% (inactive) |
| COc1ccccc1-c1nnc(-c2ccc(F)cc2)o1 | 33.5% (inactive) |
| COCC1CCCN(Cc2nc(-c3ccc4c(c3)OCO4)no2)C1 (configuration not stated) | 52.6% (active) |
| C/C(=N\NC(=O)CNc1cccc2ccccc12)c1ccc(Br)s1 | 91.4% (active) |
| COc1ccc(CCc2nc(-c3cccs3)no2)cc1 | 1.87% (inactive) |
| COc1ccc(C2OCC3(CO2)SC(=O)NC3=O)cc1OC (configuration not stated) | 3.57% (inactive) |
| Cc1ccc(NS(=O)(=O)c2c(C)[nH]c(=O)[nH]c2=O)cc1C | -2.23% (inactive) |
| O=C(Nc1cccc(S(=O)(=O)NC2=NCCC2)c1)c1ccc(F)cc1F | 1.17% (inactive) |
| Cc1cc(C)nc(SCc2cn3c(C)cc(C)nc3n2)n1 | 7.09% (inactive) |
| Nc1nnn(CC(=O)N/N=C/c2ccccc2)n1 | 0.68% (inactive) |
| COC(=O)c1ccccc1NC(=O)CSc1ccccn1 | 0.37% (inactive) |
| COCCCNC(=S)N1CCCC(c2nc3cc(C)c(C)cc3[nH]2)C1 (configuration not stated) | 12.7% (inactive) |
